FLuc counter – inhibits or activates purified firefly luciferase, miR-21 counter-screen. P08659. purified FLuc, Km substrates, luminescence inhibition. Potency, µM (series often up to 57.5 µM), most hits filed as inhibitors. hit rate 6.9% among 360,000. AID 588342; note: nearly all actives have a fitted effect of over 55% in size
Target sequence (P08659 whole entry, looked up): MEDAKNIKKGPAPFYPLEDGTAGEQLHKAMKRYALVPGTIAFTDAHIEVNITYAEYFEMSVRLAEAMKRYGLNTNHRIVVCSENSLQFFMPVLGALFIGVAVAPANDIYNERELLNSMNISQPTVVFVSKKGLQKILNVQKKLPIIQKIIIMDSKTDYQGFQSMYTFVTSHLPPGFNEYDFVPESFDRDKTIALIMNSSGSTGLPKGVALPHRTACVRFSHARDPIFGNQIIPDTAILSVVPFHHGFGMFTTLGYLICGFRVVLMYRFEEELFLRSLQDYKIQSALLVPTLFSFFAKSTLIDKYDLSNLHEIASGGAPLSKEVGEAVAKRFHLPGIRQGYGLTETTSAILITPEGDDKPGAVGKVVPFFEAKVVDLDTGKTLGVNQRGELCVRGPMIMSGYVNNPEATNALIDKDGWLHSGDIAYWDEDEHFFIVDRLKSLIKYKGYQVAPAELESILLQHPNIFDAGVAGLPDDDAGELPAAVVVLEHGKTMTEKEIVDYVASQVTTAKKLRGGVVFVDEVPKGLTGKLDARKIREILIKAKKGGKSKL
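Biochemical qHTS of compounds, final roughly 60 µM downward over six points, against 10 nM purified firefly luciferase using Km concentrations of substrates (10 uM D-luciferin, 10 uM ATP) in Tris acetate pH 7.5 buffer; luminescence output.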
SMN2 splice enh – enhancers of SMN2 splice variant expression. HEK293 SMN2-luciferase splicing reporter, luminescence, 30-36 h. Potency, µM (titrated, usually from 46.1 µM), actives largely listed as activators. hit rate 2.8% among 210,000; note: nearly all actives have a fitted effect of over 55% in size
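HEK293 cells carry an SMN2 minigene-luciferase reporter in which exon 7 inclusion puts luciferase in frame. Cells were seeded at 2000 cells/well, attached for 10-12 hours, then exposed to compounds for 30-36 hours at 37C before ONE-Glo luminescence.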
ELG1 repair inh – inhibitors of ELG1-dependent DNA repair in HEK293T cells | HEK293T ELG1-luciferase reporter, luminescence, 16 h; DNA damage induced by 5-fluorouridine | Potency, µM (series often up to 46.1 µM), hits mostly inhibitors | hit rate 2.3% among 330,000 | AID 504467; note: nearly all actives have a fitted effect of over 55% in size
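Luminescence from the luciferase reporter, measured 30 min after ONE-Glo reagent at room temperature, was the read-out. Beforehand, 2,000 cells per well were exposed for 16 hr at 37 °C to 5-fluorouridine together with compound or vehicle.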
NPC1 promoter act – activators of NPC1 promoter; Huh7 NPC1 promoter luciferase reporter, 24 h; Potency, µM (doses to about 9.22 µM), hits mostly activators; hit rate 2.4% among 320,000; AID 485313; note: nearly all actives have a fitted effect of over 60% in size
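NPC1 promoter–luciferase Huh7 cells; 24 h compound; luminescence.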
Rab9 promoter act – Rab9 promoter activation. AID 485297. Huh7 Rab9 promoter-luciferase reporter, luminescence, 24 h. hit rate 2.8% among 320,000. Potency, µM (titrated, usually from 9.22 µM), hits mostly activators; note: nearly all actives have a fitted effect of over 60% in size
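Cell-based reporter: Huh7 stable for Rab9 promoter-driven luciferase, plated in reduced-serum medium with 10% FBS at 1500 cells/well, compound-treated 24 h at 37 °C, luminescence read after 10 min reagent.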
ELG1 genotoxic – genotoxicity induction in ELG1-luciferase HEK293T cells | Potency, µM (series often up to 46 µM), usual class: activators | HEK293T ELG1-luciferase reporter, luminescence, 16 h | hit rate 1.3% among 330,000; note: nearly all actives have a fitted effect of over 60% in size
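Cells (2,000/well) expressing the ELG1-luciferase fusion are dosed by pin tool and kept 16 hr at 37 °C, 5% CO2. Signal comes from ONE-Glo luciferase reagent after 30 min at room temperature.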
Each line names hits and unclear results; the compound was inactive in the other large screens. Sampled rows, rich in hits. Any-hit rate of the full collection: about 9.2%. Calls come from the whole dose curve; as a rule, active = well fitted curve in the direction sought with a large enough effect; inconclusive = small, poorly fitted or top-dose-only effect, or another doubt; inactive = no such curve, though single readings can be large; an effect the other way counts as inactive or inconclusive.

Cn1cc(S(=O)(=O)N2CCCCCC2)cc1C(=O)NCc1ccc(F)cc1	none (no result: SMN2 splice enh, ELG1 repair inh, NPC1 promoter act, Rab9 promoter act, ELG1 genotoxic)
COc1ccc(Nc2nc(CC(C)=O)ns2)cc1	FLuc counter inconclusive, SMN2 splice enh 14µM, ELG1 repair inh inconclusive, NPC1 promoter act inconclusive, Rab9 promoter act 3.2µM, ELG1 genotoxic inconclusive
COc1cccc(NC(=O)COC(=O)c2c(F)cccc2Cl)c1	FLuc counter inconclusive, Rab9 promoter act inconclusive, ELG1 genotoxic inconclusive (no result: SMN2 splice enh)
CCOC(=O)C1CSC(Cc2ccc(OCc3ccc([N+](=O)[O-])cc3)cc2)N1 (configuration not stated)	SMN2 splice enh 13µM (no result: FLuc counter, ELG1 repair inh, NPC1 promoter act, Rab9 promoter act, ELG1 genotoxic)
CCn1nc(NS(=O)(=O)c2ccccc2)c2cc3cc(C)ccc3nc21	FLuc counter 15µM, ELG1 repair inh inconclusive (no result: SMN2 splice enh)
CN(C)c1ccc(N=Nc2ccccc2C(=O)OCC(=O)N2CCCCCC2)cc1	FLuc counter inconclusive, SMN2 splice enh 25µM, ELG1 repair inh inconclusive
CCCCN1C(=O)C(=O)N(CC(=O)c2ccc3c(c2)OCO3)C1=O	none (no result: SMN2 splice enh)
COc1ccc2nc(NC(=S)NC(=O)c3ccco3)sc2c1	FLuc counter 0.67µM, SMN2 splice enh 7.9µM, ELG1 repair inh inconclusive, NPC1 promoter act 3.2µM, Rab9 promoter act 1µM, ELG1 genotoxic inconclusive
COc1cc(C2/C(=C(\O)c3ccc4c(c3)OCCO4)C(=O)C(=O)N2Cc2ccco2)cc(OC)c1OC (configuration not stated)	none (no result: SMN2 splice enh)
COc1cccc(C(=O)Nc2ccc(-n3nncc3-c3ccc(Br)cc3)cc2)c1OC	none (no result: SMN2 splice enh, ELG1 repair inh, NPC1 promoter act, Rab9 promoter act, ELG1 genotoxic)
COc1ccc(C(=O)Nc2ccccc2C(=O)NC(Cc2ccc(O)cc2)C(=O)NNC(=O)c2ccncc2)cc1 (configuration not stated)	FLuc counter 12µM
c1ccc2c(N3CCOCC3)nc(N3CCOCC3)nc2c1	ELG1 repair inh inconclusive
CCOC(=O)c1c(C)[nH]c(NC(=O)NNC(=O)c2ccccc2Cl)c1C	none (no result: FLuc counter, SMN2 splice enh)
O=C(Oc1ccccc1)c1cc2ccccc2oc1=O	FLuc counter 15.1µM
Cn1c2ccccc2c(=O)c2cc(C#Cc3ccsc3)ccc21	FLuc counter 2.4µM, ELG1 repair inh inconclusive, NPC1 promoter act inconclusive, Rab9 promoter act 2.8µM (no result: SMN2 splice enh)
CCOCC(=O)Nc1ccc([N+](=O)[O-])cc1C	ELG1 repair inh inconclusive
COc1ccc(CN=C2Nc3ccccc3CS2)cc1	FLuc counter 2.7µM, SMN2 splice enh 3.5µM, ELG1 repair inh inconclusive, NPC1 promoter act 1µM, Rab9 promoter act 1.6µM, ELG1 genotoxic inconclusive
CCn1nc(NC(=O)c2ccncc2)c2cc3ccc(C)cc3nc21	FLuc counter 15µM, ELG1 repair inh inconclusive
COC(=O)c1[nH]c2ccc(Br)cc2c1NC(=O)CN1CCN(C2CCCCC2)CC1	ELG1 repair inh inconclusive, ELG1 genotoxic inconclusive
CCOCc1c(C(=O)Nc2ccc3nc(N4CCOCC4)sc3c2)oc2ccccc12	ELG1 repair inh 12µM (no result: FLuc counter, SMN2 splice enh)
COc1ccc(/C=N/N(C(C)=O)c2nc(-c3ccc(C)cc3)cs2)cc1	none
Cc1ccccc1-c1noc(-c2cccs2)n1	FLuc counter 7.57µM, SMN2 splice enh inconclusive, ELG1 repair inh inconclusive, NPC1 promoter act inconclusive, Rab9 promoter act 2.82µM, ELG1 genotoxic inconclusive
Cc1cccc(NC(=O)CSc2nnc(N)s2)c1	SMN2 splice enh inconclusive (no result: ELG1 repair inh, NPC1 promoter act, Rab9 promoter act, ELG1 genotoxic)
COc1ccc(CCNC(=O)c2oc3ccccc3c2C)cc1	FLuc counter 19µM (no result: SMN2 splice enh)
O=C(N/N=C/c1ccc(O)cc1)c1csc2ccccc12	FLuc counter 15.1µM, ELG1 repair inh inconclusive
OCCN1CCN(C(=S)Nc2ccc(Oc3ccccc3)cc2)CC1	none
COC(=O)Nc1nnc(-c2ccccc2Cl)s1	FLuc counter 10.7µM, SMN2 splice enh inconclusive, ELG1 repair inh inconclusive, NPC1 promoter act inconclusive, ELG1 genotoxic 23.1µM
O=C(Nc1ccc(Br)cc1)C1OCCc2ccccc21 (configuration not stated)	FLuc counter 17µM, Rab9 promoter act inconclusive (no result: SMN2 splice enh)
COC(=O)c1ccccc1NC(=O)CSc1nnc(-c2ccc(C)cc2)o1	FLuc counter inconclusive, ELG1 repair inh inconclusive, NPC1 promoter act inconclusive, Rab9 promoter act inconclusive, ELG1 genotoxic inconclusive
CC(=O)Nc1cccc(NC(=O)c2cccc(-c3ccc(O)cc3)c2)c1	FLuc counter 9.5µM, ELG1 repair inh inconclusive (no result: SMN2 splice enh)
O=C(c1cnccn1)N1CCC[C@@]2(CCN(c3ccncc3)C2)C1	none (no result: FLuc counter, ELG1 repair inh, NPC1 promoter act, Rab9 promoter act, ELG1 genotoxic)
COc1ccc(/C=N/Nc2c(Cl)cc(Cl)cc2Cl)cc1CN1CCOCC1	ELG1 repair inh inconclusive
COc1ccc(CNC(=O)c2cccn2-c2nnc(N3CCCC3)s2)c(OC)c1	none (no result: SMN2 splice enh, ELG1 repair inh, NPC1 promoter act, Rab9 promoter act, ELG1 genotoxic)
Cc1cccc(NC(=O)C2=C(O)c3ccccc3N(C)S2(=O)=O)c1	FLuc counter 17µM
O=C(Cc1ccc(Cl)cc1)NCCCNC(=O)c1cccnc1	ELG1 repair inh inconclusive (no result: SMN2 splice enh)
COc1ccc(NS(=O)(=O)c2ccc3c(c2)NC(=O)CC(=O)N3)cc1OC	none (no result: SMN2 splice enh)
O=C(CN1C(=O)NC2(CCCc3ccccc32)C1=O)c1ccc(Br)cc1 (configuration not stated)	none (no result: SMN2 splice enh)
